This is an account of results in PubChem BioAssay.

Structures are written as SMILES.

A short description of this experiment: S6 kinase pathway phospho-S6 level changes – cell-based, A549, cytoblot, luminescence, serum-stimulated, primary screen (AID 1158).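 Further: serum-stimulated A549 lung adenocarcinoma cells; signal is phosphorylated S6 detected by cytoblot immunostaining with HRP secondary.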 As to conditions: 5 h, higher = more signal.
On to `CCOC(=O)CCN1C(=O)[C@H]2[C@H]3[C@H](O)[C@H](O)CC(=NOCC=C(C)CCC=C(C)C)[C@H]3CC[C@H]2C1=O`, for which the z-score was 0.199.

In turn, `CCOC(=O)[C@H](Cc1ccccc1)NC(=O)CCC1CC(OC(=O)NCc2cccc3ccccc23)CC2(CCCC(COC(=O)NCCOc3ccccc3)O2)O1` (stereo not given in full) gave a z-score of 1.01.

`CCOC(=O)[C@H](CC(C)C)NC(=O)CCC1CC(OC(=O)NCCc2ccc(F)cc2)CC2(CCCC(COC(=O)NCCCN3CCCC3=O)O2)O1` (stereo not given in full) showed a z-score of 0.181.

Compound `CC(=O)OC[C@H]1O[C@H](CC=NOC(C)CN2CCCCc3nc(C)c(C)cc32)C=C[C@@H]1OC(C)=O` (stereo not given in full) displayed a z-score of -0.626.

Consider `C#CCCCON=C1[C@H]2CCn3c(=O)n([C@@H](CC)c4ccccc4)c(=O)n3[C@H]2[C@H](O)[C@@H]2O[C@H]12`, for which the z-score was found to be 1.09.

`CO[C@H]1C[C@@H]2C[C@H](O)CC(CC(=O)O[C@@H](C=CCC(C)C)C[C@@H]3CC[C@H](C)[C@@H](C1)O3)O2` gave a z-score of -0.254.

On to `C=CC[C@@H]1C=C[C@H](ON=C[C@@H](NS(=O)(=O)c2ccc(C)cc2)[C@H](C)C=CCC(=O)OC)[C@@H](CO)O1`, for which the z-score was -0.738.

Compound `CO[C@H]1COC(=O)CCC[C@H](C)[C@@H](OC)COC(=O)CC=C[C@@H]1C` gave a z-score of -0.279.

Regarding `O=C(NN=C1C[C@@H](O)[C@@H](O)[C@@H]2[C@@H]3C(=O)N(Cc4ccccc4)C(=O)[C@@H]3CC[C@H]12)OCc1ccccc1`, the z-score is -0.276.

`CCOC(=O)[C@H](CC(C)C)NC(=O)CCC1CC(OC(=O)NCCc2ccc(F)cc2)CC2(CCCC(COC(=O)NCc3cccc4ccccc34)O2)O1` (stereo not given in full) displayed a z-score of 0.927.
